# Experimental data published in ChEMBL document CHEMBL3988442, “University of Dundee, Small-Polar-MMV Screening Library” (2021).
# Target: AMP-activated protein kinase, AMPK (Homo sapiens) (UniProt P54646+O43741+P54619+Q9UGJ0+Q9Y478+Q13131+Q9UGI9)
# Test: AMP-dependent Kinase enzyme assay. An in vitro enzyme assay that detects ADP turnover that is directly proportional to AMPK activity. This uses naive AMPK that is activated during the assay with MK-8722
# Assay type: functional
# Set-up: scale not given: direction of the effect not stated beside the values
# Settings: 30 µM
row,SMILES,Percent Effect
1,COCC(NC(=O)c1cn2ccsc2n1)c1ccnn1C (stereo not given),-19.1%
2,Cc1nnc(-c2cccc(C#N)c2)n1C1CCN(C(C)C)C1=O (stereo not given),7.44%
3,COc1cccc2c1OCC(Cc1cc(C(=O)N3CCCC3)ccn1)C2 (stereo not given),5.36%
4,Cc1ccc(C(=O)NC2CCCN(CC(N)=O)C2)c(=O)[nH]1 (stereo not given),2.52%
5,COc1cccc(CNC(=O)C(C)N2CC(n3nc(C)cc3C)C2)c1 (stereo not given),0.116%
6,Cc1occc1C(=O)Nc1cccc(C(=O)OCC2CCCN2)c1 (stereo not given),-5.07%
7,CCCN(CC(=O)NC)C(=O)c1ccc(-c2nc(C)cs2)cc1,1.67%
8,O=C(NC1CCN(c2ccccc2OC(F)F)C1)c1cccnc1 (stereo not given),-0.669%
9,CC1CN(Cc2cccc(CN)c2)CCO1 (stereo not given),-4.57%
10,FC(F)(F)Oc1ccc(CN2CCCC(n3cncn3)C2)cc1 (stereo not given),3.31%
11,N#Cc1ccc(Cl)cc1NCC1CC1,5.1%
12,C[C@@H]1CN(c2cccnn2)CC[C@@]1(O)C1CCOCC1,2.06%
13,Cn1ccnc1CNCCNc1ncc(Cl)cc1Cl,-1.1%
14,Cn1cc(CN(C(=O)c2ccc(O)c(Cl)c2)C2CC2)cn1,10.3%
15,CC(c1nc(-c2ccccc2)no1)N1CCc2c(ncn2C2CC2)C1 (stereo not given),10.5%
16,O=C(C1CC1)N1CCCC(C2=Nc3ccccc3S(=O)(=O)N2)C1 (stereo not given),24.4%
17,Cc1nc2n(n1)CC(Nc1nc(C(F)(F)F)nc3ccccc13)CC2 (stereo not given),1.51%
18,CCCn1nnnc1CN(CC)CC1COc2ccccc2O1 (stereo not given),1.1%
19,CC1CN(CC(=O)NCCc2ccccc2)CCN1c1nccs1 (stereo not given),25.7%
20,CC1(C)CC(CN2CCC3(CCC(=O)N(C4CCC4)C3)CC2)CCO1 (stereo not given),-1.15%

row,SMILES,Percent Effect
1,CN(CCCOc1ccccc1Cl)C(=O)CN1CCNC1=O,10.2%
2,Cc1nn(C(C)C)c(C)c1CN1CCN(C2CCCCC2)C(=O)C1,8.49%
3,CCC[C@H]1CN(Cc2cc(C#N)n(C)c2C)C[C@@H]1NS(=O)(=O)CC,-157%
4,COc1ccc2c(c1)OCC(CNC1CCc3nc(C)nn3C1)=C2 (stereo not given),7.59%
5,CC1COCCN1C(=O)Cc1cc(Cl)c2c(c1)OCCO2 (stereo not given),13.4%
6,O=C(NCCc1nccs1)N1CCC(n2cccc2)CC1,-2.66%
7,CCn1c(C2CCNCC2)nn(CCn2cncn2)c1=O,3.82%
8,CCN(CC)S(=O)(=O)CC(=O)Nc1ccsc1,2.3%
9,CC1(C)Cc2nc(C(C)(C)C)ncc2C(NC(=O)CN)C1 (stereo not given),-5.88%
10,CN1CCCN(c2ccc(F)cc2CNC(=O)c2cccnc2)CC1,38.2%
11,CNS(=O)(=O)CC(=O)N(C1CC1)C1Cc2ccccc2C1,-3.11%
12,CCc1nn(C)c(Cl)c1CN1CCCC2(CC1)CN(C)C(=O)O2 (stereo not given),-9.39%
13,CCn1cnnc1CNS(=O)(=O)N1CCCC1c1ccco1 (stereo not given),-5.92%
14,CCCn1ccnc1-c1cccc(NC2CCOC2)c1 (stereo not given),1.21%
15,CN(Cc1cccc(OC(F)(F)F)c1)Cc1cnn(C)c1,-4.15%
16,O=C(COCc1ccccc1)NCc1ccc(O)c(F)c1,8.21%
17,O=C(CCn1ccc2ncccc2c1=O)N1CCCC1,-3.54%
18,O=C(Nc1ccc(I)cc1C(=O)NCCN1CCOCC1)c1ccco1,12.6%
19,CC(=O)N1CCc2nc(N(C)C)nc(NCCc3ccccc3)c2CC1,3.82%
20,Cc1nsc(C(=O)NCCc2ccc(S(N)(=O)=O)cc2)n1,2.83%
